Growth data for 7 compounds are collected here from PubChem BioAssay (NCI).

About 83,000 compounds went through this panel and 20% of them were active in at least one assay; those are over-represented in the sample as a whole.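 Activity criterion: percent growth below 10, measured after cells in 96-well plates were exposed to a single compound concentration for 48 hours.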 Unmarked numbers belong to inactive results. Calls of active or inactive are those of the source.

Holding throughout (experiment): NCI-60 one-dose screen, 48 h (100 = growth as untreated, 0 = no growth, -100 = all killed)
One assay deals with HCT-15 colon. Conditions: 10 µM unless noted.
Another assay relates to HT29 colon. Conditions: 10 µM unless noted.
In another assay the test system is SNB-75 CNS. Conditions: 10 µM unless noted.
The subject of another assay is SNB-19 CNS. Conditions: 10 µM unless noted.
The subject of a further assay is U251 CNS. To be noted: 10 µM unless noted.
A further assay deals with PC-3 prostate. Conditions: 10 µM unless noted.
The subject of another assay is SK-MEL-5 melanoma. Conditions: 10 µM unless noted.
In another assay the test system is UACC-62 melanoma. To be noted: 10 µM unless noted.
The subject of a further assay is LOX IMVI melanoma. To be noted: 10 µM.
A further assay relates to SK-MEL-28 melanoma. To be noted: 10 µM unless noted.
The next assay has as its system SK-MEL-2 melanoma. To be noted: 10 µM unless noted.
For a further assay, the system named is EKVX NSCLC. Conditions: 10 µM unless noted.
Another assay has as its system SN12C renal. Conditions: 10 µM unless noted.
A further assay concerns UO-31 renal. Conditions: 10 µM unless noted.
A further assay has as its system TK-10 renal. Conditions: 10 µM unless noted.
A further assay has as its system ACHN renal. Conditions: 10 µM unless noted.
Another assay concerns CAKI-1 renal. Conditions: 10 µM unless noted.
The test system of the next assay is A498 renal. To be noted: 10 µM unless noted.
For another assay, the system named is CCRF-CEM leukemia. To be noted: 10 µM unless noted.
In a further assay the test system is MOLT-4 leukemia. To be noted: 10 µM unless noted.

For `CN(C)c1nc(NCCNS(=O)(=O)c2ccc(C(=O)/C=C/c3ccc(Cl)cc3)cc2)nc(Nc2ccc(F)cc2)n1`, the growth with HCT-15 colon is -84.4% (active); in the assay on HT29 colon, -97.5% (active); in the assay with SNB-75 CNS, 13.9%; in the assay on SNB-19 CNS it was -5.63% (active); in the assay on U251 CNS, -99.8% (active); in the assay on PC-3 prostate, -65.9% (active). Further, the growth was -64.9% (active) in the assay with SK-MEL-5 melanoma; -56.8% (active) with UACC-62 melanoma; -100% (active) in the assay with LOX IMVI melanoma; -85.5% (active) in the assay with SK-MEL-28 melanoma; -56.5% (active) with SK-MEL-2 melanoma; 2.04% (active) in the assay on EKVX NSCLC. Besides, the growth is -97.7% (active) with SN12C renal; 5.91% (active) in the assay with UO-31 renal; -16.9% (active) in the assay with TK-10 renal; -24.9% (active) in the assay on ACHN renal; -23.3% (active) in the assay on CAKI-1 renal; 9.56% (active) with A498 renal. The growth is 5.38% (active) in the assay with CCRF-CEM leukemia and -12.2% (active) in the assay on MOLT-4 leukemia.
On to `COc1cc2oc(-c3cccc(NC(=O)[C@H](CC(N)=O)NC(=O)OC(C)(C)C)c3)cc(=O)c2c(OC)c1OC`, for which the growth in the assay with HCT-15 colon is 99.8%; in the assay on HT29 colon, 97.8%; in the assay on SNB-75 CNS, 95.9%; in the assay with SNB-19 CNS, 96%; with U251 CNS, 90.1%; with PC-3 prostate, 75.8%. Further, the growth with SK-MEL-5 melanoma was 87.6%; in the assay with UACC-62 melanoma, 82%; in the assay with LOX IMVI melanoma it was 81.5%; in the assay on SK-MEL-28 melanoma, 94%; in the assay on SK-MEL-2 melanoma it was 103%; in the assay with EKVX NSCLC, 99.1%. The growth is 96.9% with SN12C renal; 80.1% in the assay with UO-31 renal; 118% with TK-10 renal; 80.7% in the assay with ACHN renal; 84.5% in the assay on CAKI-1 renal; 93.8% in the assay on A498 renal. The figures for the growth in the assay on CCRF-CEM leukemia and in the assay on MOLT-4 leukemia were 54.5% and 65.1%, respectively.
With `COc1c(F)ccc(C(=O)Nc2ccc3nc(NC(=O)C4CCCN(S(=O)(=O)c5ccc(Br)s5)C4)sc3c2)c1F` (stereo not given), the growth was 63% with HCT-15 colon; 75.5% in the assay with HT29 colon; 66.5% in the assay on SNB-75 CNS; 90.1% with SNB-19 CNS; 68% in the assay on U251 CNS; 56.1% in the assay on PC-3 prostate. In addition, the growth in the assay on SK-MEL-5 melanoma was 81.5%; in the assay on UACC-62 melanoma, 75.6%; in the assay with LOX IMVI melanoma, 79.3%; in the assay with SK-MEL-28 melanoma, 94.6%; with SK-MEL-2 melanoma it was 81.8%; in the assay with EKVX NSCLC, 81.2%. Also, the growth with SN12C renal is 85.9%; in the assay on UO-31 renal it was 77.6%; with TK-10 renal, 116%; in the assay on ACHN renal, 77.2%; in the assay on CAKI-1 renal, 82.6%; in the assay with A498 renal, 104%. The growth with CCRF-CEM leukemia is 75%; with MOLT-4 leukemia, 48.5%.
As to `CC1CN(c2oc(-c3ccc([N+](=O)[O-])cc3)nc2C#N)CC(C)O1` (stereo not given), the growth was 97.1% with HCT-15 colon; 112% in the assay on HT29 colon; 98.8% in the assay on SNB-75 CNS; 92.2% in the assay on SNB-19 CNS; 104% with U251 CNS; 96.7% with PC-3 prostate. For the same compound, the growth with SK-MEL-5 melanoma is 104%; with UACC-62 melanoma, 84%; with LOX IMVI melanoma it was 95.6%; in the assay on SK-MEL-28 melanoma, 105%; with SK-MEL-2 melanoma, 103%; in the assay on EKVX NSCLC, 95.2%. Besides, the growth was 91.5% in the assay on SN12C renal; 81.7% in the assay on UO-31 renal; 109% in the assay on TK-10 renal; 108% with ACHN renal; 98.2% in the assay with CAKI-1 renal; 97.2% in the assay with A498 renal. Besides, the values for the growth in the assay with CCRF-CEM leukemia and in the assay on MOLT-4 leukemia were 100% and 99.8%, respectively.
As to `C=CC(=O)Nc1ccc(C)c(Oc2ccc(Cl)cc2)c1`, the growth with HCT-15 colon was 49.7%; in the assay on HT29 colon, 60.2%; with SNB-75 CNS it was -8.04% (active); in the assay on SNB-19 CNS it was 38%; in the assay with U251 CNS it was 36.5%; in the assay with PC-3 prostate it was 56%. Besides, the growth is 53% in the assay with SK-MEL-5 melanoma; 41.6% with UACC-62 melanoma; 27.8% in the assay with LOX IMVI melanoma; 72% in the assay with SK-MEL-28 melanoma; 41.8% in the assay with SK-MEL-2 melanoma; 62.6% in the assay on EKVX NSCLC. The growth in the assay with SN12C renal was 45.3%; in the assay with UO-31 renal it was 24.4%; with TK-10 renal it was 74%; with ACHN renal, 65.4%; with CAKI-1 renal, 61.7%; in the assay on A498 renal, 58.5%. In addition, the growth in the assay with CCRF-CEM leukemia was 57.9%; in the assay with MOLT-4 leukemia, 45.3%.
Take `COC(=O)/C=C/c1cccc2c1C(=O)NC(C)(c1cc3ccccc3oc1=O)N2` (stereo not given): the growth is 36.3% with HCT-15 colon; 69.8% with HT29 colon; 41.6% with SNB-75 CNS; 81.5% with SNB-19 CNS; 57.9% in the assay with U251 CNS; 58.9% with PC-3 prostate. The growth is 78.5% in the assay on SK-MEL-5 melanoma; 42.8% with UACC-62 melanoma; 38.9% with LOX IMVI melanoma; 75.4% in the assay on SK-MEL-28 melanoma; -2.01% (active) in the assay on SK-MEL-2 melanoma; 78.2% with EKVX NSCLC. Also, the growth in the assay with SN12C renal was 73.8%; with UO-31 renal it was 31.3%; with TK-10 renal it was 49%; with ACHN renal, 30.8%; in the assay with CAKI-1 renal, 20.7%; in the assay with A498 renal, 49.7%. The results for the growth in the assay with CCRF-CEM leukemia and in the assay on MOLT-4 leukemia were 83.7% and 63%, respectively.
On to `O=C1CC(Sc2n[nH]c(-c3ccncc3)n2)C(=O)N1c1ccc(Br)cc1` (stereo not given), for which the growth in the assay with HCT-15 colon is 102%; in the assay on HT29 colon, 112%; in the assay on SNB-75 CNS, 106%; in the assay with SNB-19 CNS, 96.1%; in the assay on U251 CNS, 107%; in the assay on PC-3 prostate, 118%. The growth with SK-MEL-5 melanoma was 115%; with UACC-62 melanoma, 96.9%; in the assay on LOX IMVI melanoma, 100%; in the assay on SK-MEL-28 melanoma, 108%; in the assay on SK-MEL-2 melanoma, 116%; in the assay with EKVX NSCLC, 106%. The growth in the assay with SN12C renal was 93.6%; with UO-31 renal it was 88.7%; in the assay on TK-10 renal it was 101%; in the assay on ACHN renal it was 109%; in the assay on CAKI-1 renal, 99.9%; with A498 renal it was 111%. Moreover, the growth in the assay with CCRF-CEM leukemia is 88.9%; in the assay with MOLT-4 leukemia it was 115%.
